Assay outcomes: PubChem BioAssay, National Center for Advancing Translational Sciences (NCATS)
Only some compounds are listed: those with a hit (about 2.7% of all), similar ones and a draw of the others.
LDHA block – LDHA (human) enzyme inhibition; AID 1347041; 480,000 compounds, 0.15% hits; purified LDHA, NADH/diaphorase-resazurin fluorescence; active compounds read low; activity change, % (values are at about 110 or 230 µM); P00338; in the data active means activity change below about -30%; inconclusive means mostly about -25% to -30%;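 further: plate controls were DMSO wells for no effect and wells without enzyme for full effect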
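LDH5 2 nM; NADH 0.06 mM, pyruvate 0.2 mM; 200 mM Tris pH 7.4, EDTA, Tween-20; 5 min RT. Detection: diaphorase 0.133 mg/mL + resazurin 37 µM, fluorescence ex540/em590 at 0 and 20 min; normalized to enzyme-free and DMSO wells.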
A549 viability – counter-screen for Nrf2 inhibitors: cytotoxicity in A549 cells | 390,000 compounds, 0.16% hits | Potency, µM (top dose mostly 46 µM), inactives show at the top dose activity change, negative = cytotoxicity, hits mostly inhibitors | A549 ARE-Fluc cells, CellTiter-Fluor viability, 18-24 h; further: potency means the concentration at half of the fitted maximal effect; on the % scale 0 is the no-effect control and ±100 the full control effect
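A549 ARE-Fluc cells in 5% FBS OPTI-MEM, 5000 cells/well, rested 2 h then exposed to compounds in concentration-response for 18-24 h at 37 °C. Viability by CellTiter-Fluor fluorescence (Ex 405/Em 525) after 30 min; luciferase luminescence (BugLite, 15 min, RT) read afterwards.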
Nrf2 ARE act – Nrf2 pathway activation; AREc32 ARE-luciferase reporter (MCF7-derived line), luminescence, 24 h; Potency, µM (top dose mostly 46.1 µM), without a hit: top-dose activation, actives largely listed as activators; 410,000 compounds, 0.31% hits; AID 624171; further: potency means the concentration at half of the fitted maximal effect; % of control where 0% means no effect; nearly all actives have a fitted effect of over 65% in size
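AREc32 cells carrying an ARE-driven firefly luciferase reporter were seeded at 1000 cells/well in OPTI-MEM with 5% FBS, then exposed to compound for 24 hr at 37 deg C. Luminescence was read with Steady-Glo after 30 min at RT.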
Nrf2 block – Nrf2 pathway inhibition; A549 ARE-Fluc reporter, luciferase luminescence, 18-24 h; Potency, µM (series often up to 46 µM), for the others: at the top dose activity change, negative = inhibition, hits mostly inhibitors; 360,000 compounds, 2.1% hits; AID 504444; further: potency means the concentration at half of the fitted maximal effect; on the % scale 0 is the no-effect control and ±100 the full control effect; nearly all actives have a fitted effect of over 60% in size
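A549 ARE_Fluc cells, 5000/well, 5% FBS OPTI-MEM; compounds in dose-response, 18-24 h at 37 °C/5% CO2; CellTiter-Fluor viability read (Ex 405/Em 525), then BugLite luciferase luminescence = Nrf2 activity.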
12-LOX inh – blocks human arachidonate 12S-lipoxygenase; P18054; purified 12hLO, xylenol orange hydroperoxide absorbance; Potency, µM (series often up to 108 µM), without a hit: at the top dose activity change, negative = inhibition, usual class: inhibitors; 580,000 compounds, 1.1% hits; further: potency means the concentration at half of the fitted maximal effect; on the % scale 0 is the no-effect control and ±100 the full control effect
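Purified human 12hLO at 150 nM in 25 mM Hepes, 0.01% Triton X-100, pH 7.0, preincubated 15 min at room temperature with compound. Reaction started with 40 uM arachidonic acid, 30 min at room temperature. Hydroperoxide measured by Fe-xylenol orange, 573/405 nm absorbance ratio.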
ERG-DNA inh – blocks human ERG Ets domain binding to DNA; P11308; fluorescence polarization, His-ERG Ets domain / labelled DNA; Potency, µM (doses to about 76.9 µM), without a hit: at the highest dose FP activity, negative = inhibition, hits mostly inhibitors; 370,000 compounds, 0.028% hits; AID 624246; active means well fitted inhibition curve with a large enough effect in the polarisation, with a control signal flat; inconclusive means small, poorly fitted or top-dose-only effect, or effect the other way, or a change in a side signal; inactive means no such curve, though single readings can be large or run the other way; the % refers to the polarisation;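 further: polarization taken with two DNA probes labelled with fluorescein and Texas red; potency means the concentration at half of the fitted maximal effect; % of control where 0% means no effect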
Target sequence (P11308 whole entry, looked up, the tested form may be a part): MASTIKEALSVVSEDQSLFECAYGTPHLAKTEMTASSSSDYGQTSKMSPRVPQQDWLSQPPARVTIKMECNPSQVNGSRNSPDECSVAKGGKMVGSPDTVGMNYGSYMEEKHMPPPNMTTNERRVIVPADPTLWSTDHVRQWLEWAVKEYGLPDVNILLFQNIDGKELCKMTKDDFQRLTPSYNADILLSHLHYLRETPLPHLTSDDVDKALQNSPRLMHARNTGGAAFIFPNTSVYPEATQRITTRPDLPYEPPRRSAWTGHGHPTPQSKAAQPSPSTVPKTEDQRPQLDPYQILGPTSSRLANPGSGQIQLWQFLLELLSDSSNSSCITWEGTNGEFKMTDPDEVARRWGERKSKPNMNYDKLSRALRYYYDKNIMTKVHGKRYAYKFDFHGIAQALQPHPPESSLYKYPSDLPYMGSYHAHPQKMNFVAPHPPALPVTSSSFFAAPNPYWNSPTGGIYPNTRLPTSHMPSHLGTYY
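His-tagged ERG Ets domain (1 uM in the protein solution; 300mM KCl, 50mM Tris-HCl, 1mM EDTA, 1mM DTT, pH 7.5) received compound, then a probe mix of 5 nM fluorescein-DNA and 100nM Texas-615-DNA. Fluorescence polarization was read for both dyes.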
Numbers without * were called inactive; ? = inconclusive; / = no result shown; [ ] = another dose, or the depositor's remark. Unless noted, the call rests on the fitted dose curve; in most records, active means well fitted curve in the direction sought with a large enough effect; inconclusive means small, poorly fitted or top-dose-only effect, or another doubt; inactive means no such curve, though single readings can be large; an effect the other way counts as inactive or inconclusive.

SMILES | LDHA block | A549 viability | Nrf2 ARE act | Nrf2 block | 12-LOX inh | ERG-DNA inh
O=C(Nc1ccc(F)c(Cl)c1)c1nn(Cc2ccccc2)c(=O)c2ccccc12 | -13.7 | / | / | / | ? | /
COc1ccc(NC(=O)/C=C/c2cccc(Br)c2)cn1 | 17.9 | -17.3% | 5.6% | 16.4µM* | ? | 4.3%
O=C(Nc1nc(-c2ccccn2)cs1)c1ccccc1-n1cnnn1 | -0.8 | -18.7% | -0.6% | 5.8µM* | ? | 3.0%
COc1cccc(N2CCN(c3nc(C(=O)NCc4ccccc4F)cs3)CC2)c1 | / | / | / | / | 36.0% | /
O=C(Nc1ccc(Cl)c(S(=O)(=O)N2CCCC2)c1)c1n[nH]c2ccccc12 | -9.3 | / | / | / | -13.5% | /
CN(Cc1ccco1)C(=O)NCc1ccc(F)cc1 | -15.3 | / | / | / | -5.4% | /
O=Cc1ccc(OCc2cccc(Cl)c2)cc1 | 8.4 | / | / | / | ? | /
CCCC(=O)NC(=S)Nc1cccc(Cl)c1N1CCCCC1 | 1.4 | ? | 5.2% | / | ? | 0.1%
O=C(O)CN1C(=O)/C(=C\c2cccc(OCc3ccc(Cl)cc3Cl)c2)SC1=S | -13.5 | -1.7% | 3.6% | ? | 25.1µM* | 14.7%
CCCCCOc1ccc(/C=C/C(=O)c2ccc(O)cc2)cc1OC | 11.8 | / | / | / | ? | /
CC1Oc2ccccc2OC1C(=O)Nc1ccccn1 (configuration not stated) | -13.2 | 10.1% | 7.08µM* | 10.9% | 0.9% | -0.7%
COc1ccc(NC(=O)Nc2nc3cc(C)c(C)cc3s2)cc1OC | 2.8 | / | / | / | 3.3% | /
O=C(O)CNCc1cccnc1 | 0.2 | / | / | / | ? | /
Cc1cccc(NC(=S)/N=C(\N)Nc2nc(C)c3ccc(C)cc3n2)c1 | -11.0 | ? | 3.7% | 14.6µM* | ? | -0.2%
COC(=O)c1cc(C)nc2c1C(=O)C(=O)C=C2N1CCOCC1 | 6.2 | ? | -4.3% | 16.4µM* | ? | 6.5%
O=C(Cc1cccs1)OCC(=O)c1ccco1 | -1.9 | -0.8% | -0.7% | 23.4% | 11.6% | -12.6%
Cc1ccc(S(=O)(=O)Nc2nc3ccccc3nc2Nc2cccc(S(=O)(=O)N3CCCC3)c2)cc1 | -3.2 | -12.9% | -0.5% | 9.2µM* | ? | 53.5%
O=C(Cc1c[nH]c2ccccc12)NCCOc1ccc(Cl)cc1 | -2.8 | / | / | / | ? | /
Cc1ccc2nc(NC(=S)NC(=O)c3ccco3)sc2c1 | -10.5 | -3.1% | ? | ? | -17.3% | -4.5%
O=C(Nc1ccc2oc(=O)ccc2c1)c1ccc(-c2cccc(Cl)c2)o1 | -14.7 | -8.9% | 0.0% | 18.4µM* | -9.3% | -0.6%
Cn1nc(-c2ccccc2)nc1-c1ccccc1 | -6.2 | 4.9% | 20.1% | ? | -17.8% | 2.3%
CCCc1cc(=O)oc2c3c(cc(OCC(=O)NCc4ccccn4)c12)OC(C)(C)CC3 | 3.3 | -1.8% | 5.7% | ? | 15.3% | -11.9%
O=C(Nc1ccccc1Cl)c1ccc(-c2ccccc2)cc1 | -3.4 | / | / | / | -12.6% | /
CCOC(=O)c1nsnc1NCCSC(=N)N | -2.5 | 1.1% | 0.6% | 6.6% | 44.7µM* | 2.0%
Oc1cccc(-c2nc3c4c(ncn3n2)-c2ccccc2CC42CCCC2)c1 | -4.4 | ? | -2.4% | 23.1µM* | -5.6% | -0.6%
SMILES | LDHA block | A549 viability | Nrf2 ARE act | Nrf2 block | 12-LOX inh | ERG-DNA inh
CCCCCCC1CCC(=O)O1 (configuration not stated) | / | / | / | / | 5.8%[176 µM] | /
O=C(O)C(c1c[nH]c2cc(F)ccc12)N1CCN(C(c2ccccc2)c2ccccc2)CC1 (configuration not stated) | -8.9 | / | / | / | 17.8µM* | /
CCc1ccc(-c2cc(C(=O)NCc3ccco3)c3ccccc3n2)cc1 | -7.2 | / | / | / | 14.1µM* | /
O=c1c2cc(F)ccc2sn1-c1ccc(F)cc1 | 6.0 | 4.3% | 10.2% | -6.5% | / | -20.9%
COc1ccc(CCNC(=O)c2coc3ccccc3c2=O)cc1 | -2.0 | -7.4% | -0.1% | 13µM* | -7.4% | -12.2%
O=C(COc1ccc(F)cc1)Nc1nc(-c2ccccn2)cs1 | -0.4 | -17.9% | 0.6% | -16.1% | -3.3% | -1.4%
